LYPLA1 counter = counter-screen for PME1 inhibitors: inhibitors of human LYPLA1 | O75608 | recombinant LYPLA1, FP-Rh probe fluorescence polarization | inhibition, % at 5.9 µM | 320,000 tested, 0.16% active | AID 2174;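 active means inhibition above the mean of all tested compounds plus 3 SD, set per campaign, cut at about 14% in these data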;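 further: inhibitors block serine hydrolase probe labeling of LYPLA1 so polarization falls; 0% = enzyme with DMSO and 100% = wells lacking LYPLA1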
Fam108B counter = counter-screen for RBBP9 inhibitors: inhibitors of mouse Fam108B | recombinant Fam108B, FP-Rh probe fluorescence polarization | 300,000 tested, 0.33% active | AID 1947 | inhibition, % at 9.51 µM;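 active means inhibition above the screen mean inhibition plus 3 SD, computed separately per campaign, cut at about 18% in these data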;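 further: inhibitors lower polarization as less probe binds the enzyme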
PAD4 inh = blocks human protein arginine deiminase 4; recombinant PAD4, RCA probe fluorescence polarization; inhibition, % at 6.36 µM; 330,000 tested, 0.41% active; AID 485272;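 active means percent inhibition above a cutoff equal to the mean of all tested compounds plus 3 SD, cut at about 15% in these data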;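 further: 0% = PAD4 with RCA probe and DMSO and 100% = probe without PAD4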
LYPLA2 counter = blocks human lysophospholipase 2, a PME1 counter-screen; inhibition, % at 5.9 µM; recombinant LYPLA2, FP-Rh probe fluorescence polarization; AID 2177; 320,000 tested, 0.38% active;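 active means inhibition above the screen-wide mean plus 3 SD, limit set per campaign, cut at about 26% in these data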;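 further: 0% = LYPLA2 with DMSO and 100% = wells lacking LYPLA2 enzyme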
GSTO1 counter = counter-screen for RBBP9 inhibitors: inhibitors of human GSTO1 | P78417 | inhibition, % at 5.96 µM | 300,000 tested, 1.1% active | recombinant GSTO1, activity-based probe fluorescence polarization;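 active means inhibition above the campaign mean inhibition plus 3 SD, cut at about 35% in these data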;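 further: 0% = GSTO1-1 with DMSO and 100% = wells lacking GSTO1-1 enzyme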
PME-1 inh = blocks human protein phosphatase methylesterase 1; recombinant PME-1, FP-Rh probe fluorescence polarization; inhibition, % at 5.9 µM; AID 2130; Q9Y570; 320,000 tested, 0.53% active;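 active means inhibition above the campaign mean of all compounds plus 3 SD, cut at about 26% in these data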;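 further: competitive labeling of PME-1 active site by serine hydrolase directed probe; 0% = PME-1 with DMSO and 100% = wells lacking PME-1 enzyme; inhibitors block probe labeling so polarization falls and inhibition rises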
Target sequence (Q9Y570 whole entry, looked up): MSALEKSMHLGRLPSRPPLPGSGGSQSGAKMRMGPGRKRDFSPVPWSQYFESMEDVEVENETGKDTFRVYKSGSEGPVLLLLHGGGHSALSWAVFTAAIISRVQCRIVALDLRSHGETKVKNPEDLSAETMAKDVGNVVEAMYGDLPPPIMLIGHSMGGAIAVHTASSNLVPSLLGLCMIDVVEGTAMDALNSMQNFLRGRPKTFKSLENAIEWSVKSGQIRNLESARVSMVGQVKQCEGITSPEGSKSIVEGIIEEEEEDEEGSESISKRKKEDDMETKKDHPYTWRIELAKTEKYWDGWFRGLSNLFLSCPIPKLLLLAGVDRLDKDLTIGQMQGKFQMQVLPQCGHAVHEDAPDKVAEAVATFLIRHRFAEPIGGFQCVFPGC
* marks the source's active call; other numbers are inactive results; x = not tested or not shown. Hits are enriched below; roughly 1.8% of the tested compounds scored in any of these assays.

SMILES	LYPLA1 counter	Fam108B counter	PAD4 inh	LYPLA2 counter	GSTO1 counter	PME-1 inh
O=C(N/N=C/c1c[nH]c2ccccc12)c1ccc([N+](=O)[O-])cc1Cl	2	15	1	7	10	26*
CC(=O)Nc1ccc(-c2nc3cc(Cl)ccc3o2)cc1	-6	-5	6	-3	-14	-14
CN1CCN(Cc2nc3c([nH]2)c(=O)[nH]c(=O)n3C)CC1	4	0	0	-1	36*	-7
Cc1ccc(CNC(=O)COc2ccc(C(=O)c3ccc(F)cc3)cc2)cc1	-1	1	6	1	56*	-9
Fc1ccc(Cn2c(SCc3ccc(F)c(F)c3)nnc2C(F)(F)F)cc1	1	3	0	5	3	1
O=C(NC1CCCCC1)C(c1ccc(O)c(O)c1)N(C(=O)Cn1nnc2ccccc21)c1cccc(O)c1 (centres undefined)	-1	0	-1	6	36*	0
CCOCC(=O)Nc1cc(C(=O)OC)ccc1C(=O)OC	8	-1	5	4	37*	3
O=C(COC(=O)Cc1ccc(Cl)cc1)Nc1ccccc1-c1ccccc1	-3	0	2	4	36*	2
Cc1nn(CC(=O)NC2(C#N)CCCCC2)c(C)c1[N+](=O)[O-]	-1	x	5	-1	x	6
CCNC(=S)Nc1cccc(S(=O)(=O)NC2=NCCC2)c1	-5	-3	-5	2	-2	2
Cc1nc(C(=O)NC2CCCCC2)sc1C1(C)CC(c2cccnc2)=NO1 (centres undefined)	-3	-5	0	26*	4	2
Cn1c(/C=N/Nc2nc3ccccc3[nH]2)nc2ccccc21	-7	12	-3	-7	6	48*
O=C(O)c1cccc(N/N=C(\N=Nc2ccccc2)c2ccccc2)c1	3	8	1	10	21	10
Cc1ccc(NC(=O)CSc2nc3ncc(Br)cc3[nH]2)cc1C	-1	-10	0	0	36*	1
O=C1CN=C(Nc2ccccc2)N1Cc1cccs1	-3	4	1	2	-2	-2
CN(C)C(=O)CSc1nc2ccc(C(=O)c3ccccc3)cc2[nH]1	1	0	-1	1	-5	-4
CCOc1ccc(NC(=O)C2CCN(C(=O)C3CC(=O)N(c4ccc(C)cc4)C3)CC2)cc1 (centres undefined)	-2	-2	-1	5	-4	5
CC1CN(CC(=O)Nc2nc3ccccc3s2)CC(C)O1 (centres undefined)	-3	-2	1	-2	3	-2
CC(NC(=O)COC(=O)C12CC3CC(CC(Br)(C3)C1)C2)c1ccccc1 (centres undefined)	x	x	-2	x	x	x
O=C(NNC(=O)c1ccccc1O)c1ccc(S(=O)(=O)Nc2ccccc2)cc1	1	0	0	-4	17	6
CCN1C(=O)c2ccccc2S(=O)c2ccc(C(=O)NCc3ccccn3)cc21 (centres undefined)	4	2	4	7	37*	6
O=C1c2ccccc2C(=O)N1CSc1nnnn1-c1ccccc1	2	0	0	4	37*	-2
CC(C)Cn1c(SCC(=O)N2CCCc3ccccc32)nc2ccccc2c1=O	-3	1	0	1	9	-2
Brc1ccc(N=NNc2ccccc2)cc1	-3	3	0	1	0	33*
O=c1[nH][nH]c(-c2ccccc2O)c1C(C[N+](=O)[O-])c1cccc(Cl)c1 (centres undefined)	2	3	-12	2	36*	12
CCCn1nc(C(=O)Nc2cccc(S(=O)(=O)N(C)c3ccccc3)c2)c2ccccc2c1=O	x	x	-2	x	x	x
O=C(c1cc2ncc(Br)cn2n1)N1CCOCC1	-3	1	-1	-6	7	-2
COc1ccc2cc3c(N)c(C(=O)NCc4ccco4)sc3nc2c1	-6	5	-2	-1	0	35*
Oc1ccc(-c2csc(Nc3ncccn3)n2)c(O)c1	0	0	-4	-7	21	0
C/C(=N\NC(=O)c1ccc(Br)cc1)C1C(=O)c2ccccc2C1=O	18*	16	-2	1	-8	10

From PubChem
